Holding throughout (assay): NCI-60 one-dose screen, 48 h (100 = growth as untreated, 0 = no growth, -100 = all killed)
Settings in all cases: 10 µM unless noted

Assay [1] relates to T-47D breast.
Assay [2] deals with BT-549 breast.
The test system of assay [3] is MDA-MB-435 melanoma.
The subject of assay [4] is SW-620 colon.
The test system of assay [5] is MCF7 breast.
Assay [6] concerns HCT-116 colon.
The test system of assay [7] is HCC-2998 colon.
Assay [8] relates to KM12 colon.

Compounds without any hit were thinned out: in the full panel of roughly 83,000, 20% have a hit.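 The test compound was applied at a single concentration to cells in 96-well plates for 48 hours, and percent growth was recorded.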 Values without a mark were called inactive. Calls of active or inactive are those of the source. Rule for the calls: active = growth percent below 10; inactive = the rest.

For `Cc1cnc([C@]23CC[C@@H](C)[C@H](C)[C@H]2C2=CC[C@@H]4[C@@]5(C)Cc6c([nH]c7ccccc67)C(C)(C)[C@@H]5CC[C@@]4(C)[C@]2(C)CC3)o1`, the growth is 58% [100 µM] in assay [1]; 46.5% [100 µM] in assay [2]; -16.7% [100 µM] (active) in assay [3]; 20.6% [100 µM] in assay [4]; 46.8% [100 µM] in assay [5]; 17.3% [100 µM] in assay [6]. The growth in assay [7] is 50% [100 µM]; in assay [8] it was 24.7% [100 µM].
In the case of `Cc1ccc(C2=C/C(=C/c3ccc(Br)cc3)C(=O)N2CCc2ccc(S(N)(=O)=O)cc2)cc1`, the growth in assay [1] was 75.9%; in assay [2] it was 98.1%; in assay [3], 101%; in assay [4], 103%; in assay [5], 88.5%; in assay [6], 95.2%. For the same molecule, the growth in assay [7] was 105%; in assay [8], 100%.
Regarding `COc1ccc(-c2cc(-c3ccccc3)nc(NCCNc3ccnc4cc(Cl)ccc34)n2)cc1`, the growth in assay [1] was -64.6% (active); in assay [2], -69.4% (active); in assay [3], -68.8% (active); in assay [4], -68.2% (active); in assay [5], -75.7% (active); in assay [6], -74.1% (active). In addition, the values for the growth in assay [7] and in assay [8] were -81.1% (active) and -72.7% (active), respectively.
Regarding `Cc1ccc(-c2cc(-c3ccc(C)cc3)nc(N3CCN(CCNc4ccnc5cc(Cl)ccc45)CC3)n2)cc1`, the growth in assay [1] was 71.8%; in assay [2], 67.6%; in assay [3], 23.3%; in assay [4], -29.1% (active); in assay [5], 15.5%; in assay [6], -3.1% (active). In addition, the growth in assay [7] is 16.6%; in assay [8] it was 31.9%.
As for `C[C@H]1[C@H](C)CC[C@]2(C(=O)O)CC[C@]3(C)C(=CC[C@@H]4[C@@]5(C)C/C(=C/c6cccnc6)[C@H](O)C(C)(C)[C@@H]5CC[C@]43C)[C@H]12`, the growth in assay [1] was 15.2% [100 µM]; in assay [2] it was -7.55% [100 µM] (active); in assay [3], 7.2% [100 µM] (active); in assay [4], 14.9% [100 µM]; in assay [5], 3.47% [100 µM] (active); in assay [6] it was -24.6% [100 µM] (active). The growth in assay [7] is -8.19% [100 µM] (active); in assay [8], -37.1% [100 µM] (active).
Regarding `COc1ccc2nc3ccccc3c(NCCNCCO)c2c1`, the growth in assay [1] was 4.93% (active); in assay [2] it was 8.11% (active); in assay [3] it was -53.8% (active); in assay [4] it was -18.3% (active); in assay [5], 2.08% (active); in assay [6] it was -36.5% (active). Also, the growth is -72.5% (active) in assay [7] and -30.5% (active) in assay [8].
For `CC(C)=CC/C=C(/C)[C@H]1CC[C@]2(C)[C@@H]1CC[C@@H]1[C@@]3(C)CCC(=O)NC(C)(C)[C@@H]3CC[C@]12C`, the growth was -3.77% [100 µM] (active) in assay [1]; -0.884% [100 µM] (active) in assay [2]; -4.47% [100 µM] (active) in assay [3]; -58.8% [100 µM] (active) in assay [4]; 8.52% [100 µM] (active) in assay [5]; -37.4% [100 µM] (active) in assay [6]. Moreover, the growth in assay [7] was 5.26% [100 µM] (active); in assay [8] it was -56% [100 µM] (active).
As for `CC1(C)CC[C@]2(C(=O)O)CC[C@]3(C)C(=CC[C@@H]4[C@@]5(C)C/C(=C/c6ccco6)C(=O)C(C)(C)[C@@H]5CC[C@]43C)[C@@H]2C1`, the growth in assay [1] was -0.554% [100 µM] (active); in assay [2] it was -27.2% [100 µM] (active); in assay [3], -70.6% [100 µM] (active); in assay [4], -32.8% [100 µM] (active); in assay [5] it was -8.44% [100 µM] (active); in assay [6], -71.8% [100 µM] (active). Besides, the growth in assay [7] is -58.1% [100 µM] (active); in assay [8], -65.9% [100 µM] (active).
As to `C=C(C)[C@@H]1CC[C@]2(c3ncc(C)o3)CC[C@]3(C)[C@H](CC[C@@H]4[C@@](C)(CCC#N)[C@H](C(=C)C)CC[C@]43C)[C@@H]12`, the growth in assay [1] is -73.4% [100 µM] (active); in assay [2], -76% [100 µM] (active); in assay [3], -84.6% [100 µM] (active); in assay [4], -70% [100 µM] (active); in assay [5] it was -73.3% [100 µM] (active); in assay [6] it was -81.8% [100 µM] (active). Besides, the growth is -80.9% [100 µM] (active) in assay [7] and -75.1% [100 µM] (active) in assay [8].
As for `CCc1cccc(Cl)c1`, the growth in assay [1] was 107%; in assay [2], 92%; in assay [3], 107%; in assay [4] it was 111%; in assay [5], 99.4%; in assay [6] it was 104%. The growth in assay [7] was 106%; in assay [8] it was 101%.
Regarding `C=C(C)[C@@H]1CC[C@]2(C(=O)NCCCCCCN(CCCN)CCCN)CC[C@]3(C)[C@H](CC[C@@H]4[C@@]5(C)CC[C@H](OCCCN)C(C)(C)[C@@H]5CC[C@]43C)[C@@H]12`, the growth was 85.3% [100 µM] in assay [1]; 118% [100 µM] in assay [2]; 89.6% [100 µM] in assay [3]; 7.33% [100 µM] (active) in assay [4]; 14.5% [100 µM] in assay [5]; 12.6% [100 µM] in assay [6]. For the same molecule, the growth in assay [7] was 77.1% [100 µM]; in assay [8], 31.5% [100 µM].
With `CCN1c2ccccc2C(Cl)(c2ccc(N(C)C)cc2)c2ccccc21`, the growth is 54.9% in assay [1]; 62.1% in assay [2]; 23.3% in assay [3]; 12.2% in assay [4]; 76.2% in assay [5]; 17.5% in assay [6]. Further, the growth in assay [7] is 78%; in assay [8], 21.9%.
Turning to `CCN(CC)c1ccc2cc(C(Nc3ccc(Cl)cc3)c3nnnn3C(C)(C)C)c(=O)oc2c1` (configuration not stated), the growth is 71.7% in assay [1]; 103% in assay [2]; 87.8% in assay [3]; 100% in assay [4]; 74.2% in assay [5]; 92% in assay [6]. The growth in assay [7] is 105%; in assay [8], 88.7%.
With `CCOC(=O)c1ccc2nc(-c3c(C)nn(-c4ccccc4)c3N3CCOCC3)[nH]c2c1`, the growth in assay [1] is 73%; in assay [2], 93.4%; in assay [3], 99.4%; in assay [4] it was 97.3%; in assay [5] it was 88.6%; in assay [6], 93.2%. Also, the figures for the growth in assay [7] and in assay [8] were 95.9% and 96.9%, respectively.
